Reference: ChEMBL document CHEMBL1961873, “Compounds: GSK PKIS; Assays: Nanosyn kinase panel” (2012)

What was measured:
[1] = biological target: RAC-alpha serine/threonine-protein kinase (Homo sapiens) (UniProt P31749); conditions: at 0.1 µM
[2] = biological target: RAC-alpha serine/threonine-protein kinase (Homo sapiens) (UniProt P31749); conditions: at 1 µM
[3] = biological target: RAC-beta serine/threonine-protein kinase (Homo sapiens) (UniProt P31751); conditions: at 0.1 µM
[4] = biological target: RAC-beta serine/threonine-protein kinase (Homo sapiens) (UniProt P31751); conditions: at 1 µM
[5] = biological target: RAC-gamma serine/threonine-protein kinase (Homo sapiens) (UniProt Q9Y243); conditions: at 0.1 µM
Sequence of RAC-gamma serine/threonine-protein kinase (Homo sapiens) (Q9Y243 whole entry): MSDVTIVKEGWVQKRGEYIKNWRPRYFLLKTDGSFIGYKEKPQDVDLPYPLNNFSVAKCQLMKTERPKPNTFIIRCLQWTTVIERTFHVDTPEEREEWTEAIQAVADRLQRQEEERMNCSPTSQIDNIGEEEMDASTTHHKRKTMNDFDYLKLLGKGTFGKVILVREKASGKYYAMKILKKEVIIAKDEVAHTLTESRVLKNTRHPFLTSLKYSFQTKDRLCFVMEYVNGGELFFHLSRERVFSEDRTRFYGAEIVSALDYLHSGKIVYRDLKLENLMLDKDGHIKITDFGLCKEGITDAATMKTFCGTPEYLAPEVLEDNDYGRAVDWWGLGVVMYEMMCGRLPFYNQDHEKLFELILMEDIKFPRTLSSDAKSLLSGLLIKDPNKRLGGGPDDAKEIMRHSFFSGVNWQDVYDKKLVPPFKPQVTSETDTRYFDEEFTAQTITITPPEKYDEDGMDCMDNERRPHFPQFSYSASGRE

[6] = biological target: RAC-gamma serine/threonine-protein kinase (Homo sapiens) (UniProt Q9Y243); conditions: at 1 µM
[7] = biological target: G protein-coupled receptor kinase 6 (Homo sapiens) (UniProt P43250); conditions: at 0.1 µM
Sequence of G protein-coupled receptor kinase 6 (Homo sapiens) (P43250 whole entry, looked up): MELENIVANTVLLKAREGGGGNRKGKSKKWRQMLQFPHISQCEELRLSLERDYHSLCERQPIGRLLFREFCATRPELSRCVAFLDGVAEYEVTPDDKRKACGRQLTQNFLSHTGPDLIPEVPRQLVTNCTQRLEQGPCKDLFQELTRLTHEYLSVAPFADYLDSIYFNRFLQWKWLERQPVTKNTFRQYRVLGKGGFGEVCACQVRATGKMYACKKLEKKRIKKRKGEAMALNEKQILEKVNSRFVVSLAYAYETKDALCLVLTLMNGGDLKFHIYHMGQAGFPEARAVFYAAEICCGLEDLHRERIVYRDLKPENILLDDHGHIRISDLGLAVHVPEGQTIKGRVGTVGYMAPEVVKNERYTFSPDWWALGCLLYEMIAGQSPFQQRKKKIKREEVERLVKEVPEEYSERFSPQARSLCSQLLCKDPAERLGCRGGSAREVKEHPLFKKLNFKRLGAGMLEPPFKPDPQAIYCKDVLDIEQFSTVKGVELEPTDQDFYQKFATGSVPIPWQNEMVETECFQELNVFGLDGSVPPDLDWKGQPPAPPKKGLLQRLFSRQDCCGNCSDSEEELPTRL

[8] = biological target: G protein-coupled receptor kinase 6 (Homo sapiens) (UniProt P43250); conditions: at 1 µM
[9] = biological target: T1, Rhodopsin kinase GRK7 (Homo sapiens) (UniProt Q8WTQ7); conditions: at 0.1 µM
T1 sequence (whole entry): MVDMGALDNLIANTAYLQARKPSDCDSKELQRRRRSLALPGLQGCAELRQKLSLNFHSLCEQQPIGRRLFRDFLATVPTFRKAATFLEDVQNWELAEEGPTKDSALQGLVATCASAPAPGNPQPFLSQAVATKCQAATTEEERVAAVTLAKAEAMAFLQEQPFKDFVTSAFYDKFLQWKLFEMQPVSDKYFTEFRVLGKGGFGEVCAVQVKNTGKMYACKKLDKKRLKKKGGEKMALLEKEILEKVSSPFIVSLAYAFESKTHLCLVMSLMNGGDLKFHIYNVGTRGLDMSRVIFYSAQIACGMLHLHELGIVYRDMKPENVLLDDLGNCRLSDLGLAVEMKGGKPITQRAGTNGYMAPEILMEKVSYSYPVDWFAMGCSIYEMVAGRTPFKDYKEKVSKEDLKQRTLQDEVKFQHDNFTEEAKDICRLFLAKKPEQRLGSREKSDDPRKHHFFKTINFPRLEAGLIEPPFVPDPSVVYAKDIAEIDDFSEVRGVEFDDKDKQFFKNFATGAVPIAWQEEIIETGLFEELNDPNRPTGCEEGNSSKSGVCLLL

[10] = biological target: T1, Rhodopsin kinase GRK7 (Homo sapiens); conditions: at 1 µM
[11] = biological target: Serine/threonine-protein kinase MRCK alpha (Homo sapiens) (UniProt Q5VT25); conditions: at 0.1 µM
Sequence of Serine/threonine-protein kinase MRCK alpha (Homo sapiens) (Q5VT25 whole entry): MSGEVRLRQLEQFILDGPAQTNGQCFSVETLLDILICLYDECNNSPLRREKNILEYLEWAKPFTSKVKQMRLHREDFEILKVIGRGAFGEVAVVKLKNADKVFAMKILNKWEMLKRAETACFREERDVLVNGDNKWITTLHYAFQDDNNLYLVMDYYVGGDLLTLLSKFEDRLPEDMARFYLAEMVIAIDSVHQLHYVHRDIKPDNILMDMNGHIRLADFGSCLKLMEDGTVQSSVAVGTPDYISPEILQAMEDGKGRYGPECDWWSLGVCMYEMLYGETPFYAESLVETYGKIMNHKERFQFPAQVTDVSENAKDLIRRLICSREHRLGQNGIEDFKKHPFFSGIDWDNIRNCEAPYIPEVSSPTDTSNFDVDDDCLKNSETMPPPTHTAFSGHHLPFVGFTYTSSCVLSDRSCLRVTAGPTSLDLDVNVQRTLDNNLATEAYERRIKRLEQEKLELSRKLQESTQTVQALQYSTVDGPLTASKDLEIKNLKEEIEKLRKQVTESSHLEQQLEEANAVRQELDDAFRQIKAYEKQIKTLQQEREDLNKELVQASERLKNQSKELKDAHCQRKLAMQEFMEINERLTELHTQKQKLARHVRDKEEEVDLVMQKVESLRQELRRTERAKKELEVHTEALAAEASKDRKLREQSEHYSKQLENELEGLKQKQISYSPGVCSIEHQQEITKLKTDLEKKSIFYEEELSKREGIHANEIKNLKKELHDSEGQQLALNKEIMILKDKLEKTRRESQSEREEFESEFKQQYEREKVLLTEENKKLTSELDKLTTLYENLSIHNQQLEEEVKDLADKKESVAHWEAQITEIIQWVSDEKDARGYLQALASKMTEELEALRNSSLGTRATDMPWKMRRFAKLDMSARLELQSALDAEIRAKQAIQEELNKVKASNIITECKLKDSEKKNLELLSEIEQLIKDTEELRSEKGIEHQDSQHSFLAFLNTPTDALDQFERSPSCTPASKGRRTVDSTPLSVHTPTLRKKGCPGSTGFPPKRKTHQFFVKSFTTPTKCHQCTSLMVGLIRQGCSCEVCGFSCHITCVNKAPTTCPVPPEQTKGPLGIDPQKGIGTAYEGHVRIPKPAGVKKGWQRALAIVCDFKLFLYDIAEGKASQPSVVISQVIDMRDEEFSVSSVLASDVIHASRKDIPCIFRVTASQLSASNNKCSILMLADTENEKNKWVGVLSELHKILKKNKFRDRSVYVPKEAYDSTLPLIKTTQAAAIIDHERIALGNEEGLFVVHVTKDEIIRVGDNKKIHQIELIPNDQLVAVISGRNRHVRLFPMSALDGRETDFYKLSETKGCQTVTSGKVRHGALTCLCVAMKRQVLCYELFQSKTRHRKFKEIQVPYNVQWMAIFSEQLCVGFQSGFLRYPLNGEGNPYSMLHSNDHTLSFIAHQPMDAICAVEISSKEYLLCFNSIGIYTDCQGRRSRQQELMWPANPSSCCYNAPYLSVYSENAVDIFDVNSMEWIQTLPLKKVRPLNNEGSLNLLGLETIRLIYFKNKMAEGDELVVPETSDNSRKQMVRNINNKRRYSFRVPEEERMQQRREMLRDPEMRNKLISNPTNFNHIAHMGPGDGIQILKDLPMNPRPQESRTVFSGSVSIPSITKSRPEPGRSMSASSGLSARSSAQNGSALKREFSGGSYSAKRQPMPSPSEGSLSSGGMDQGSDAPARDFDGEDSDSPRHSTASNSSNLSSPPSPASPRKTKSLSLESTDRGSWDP

[12] = biological target: Serine/threonine-protein kinase MRCK alpha (Homo sapiens) (UniProt Q5VT25); conditions: at 1 µM
[13] = biological target: Serine/threonine-protein kinase MRCK beta (Homo sapiens) (UniProt Q9Y5S2); conditions: at 0.1 µM
[14] = biological target: Serine/threonine-protein kinase MRCK beta (Homo sapiens) (UniProt Q9Y5S2); conditions: at 1 µM
[15] = biological target: Ribosomal protein S6 kinase alpha-5 (Homo sapiens) (UniProt O75582); conditions: at 0.1 µM
[16] = biological target: Ribosomal protein S6 kinase alpha-5 (Homo sapiens) (UniProt O75582); conditions: at 1 µM
[17] = biological target: Ribosomal protein S6 kinase alpha-4 (Homo sapiens) (UniProt O75676); conditions: at 0.1 µM
Sequence of Ribosomal protein S6 kinase alpha-4 (Homo sapiens) (O75676 whole entry, looked up): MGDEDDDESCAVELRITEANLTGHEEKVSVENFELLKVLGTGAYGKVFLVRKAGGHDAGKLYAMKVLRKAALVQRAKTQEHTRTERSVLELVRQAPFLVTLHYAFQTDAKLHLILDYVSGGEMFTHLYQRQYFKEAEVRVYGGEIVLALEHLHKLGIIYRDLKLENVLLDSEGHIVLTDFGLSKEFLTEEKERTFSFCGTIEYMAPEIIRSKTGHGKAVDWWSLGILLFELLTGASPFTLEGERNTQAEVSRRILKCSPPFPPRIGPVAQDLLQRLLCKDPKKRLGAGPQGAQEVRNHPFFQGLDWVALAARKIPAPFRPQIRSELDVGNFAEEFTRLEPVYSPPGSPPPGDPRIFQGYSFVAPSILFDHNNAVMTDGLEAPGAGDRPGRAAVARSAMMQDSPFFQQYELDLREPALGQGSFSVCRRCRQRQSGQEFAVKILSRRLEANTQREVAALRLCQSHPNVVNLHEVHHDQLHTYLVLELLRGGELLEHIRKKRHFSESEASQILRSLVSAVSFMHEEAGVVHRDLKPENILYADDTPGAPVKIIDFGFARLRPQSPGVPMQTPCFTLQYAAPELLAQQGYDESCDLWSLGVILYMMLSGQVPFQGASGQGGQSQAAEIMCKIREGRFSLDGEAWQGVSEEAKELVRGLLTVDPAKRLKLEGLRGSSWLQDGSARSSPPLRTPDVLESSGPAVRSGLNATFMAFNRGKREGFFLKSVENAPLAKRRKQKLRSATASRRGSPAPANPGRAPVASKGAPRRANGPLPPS

[18] = biological target: Ribosomal protein S6 kinase alpha-4 (Homo sapiens) (UniProt O75676); conditions: at 1 µM
[19] = biological target: Ribosomal protein S6 kinase beta-1 (Homo sapiens) (UniProt P23443); conditions: at 0.1 µM
Sequence of Ribosomal protein S6 kinase beta-1 (Homo sapiens) (P23443 whole entry, looked up): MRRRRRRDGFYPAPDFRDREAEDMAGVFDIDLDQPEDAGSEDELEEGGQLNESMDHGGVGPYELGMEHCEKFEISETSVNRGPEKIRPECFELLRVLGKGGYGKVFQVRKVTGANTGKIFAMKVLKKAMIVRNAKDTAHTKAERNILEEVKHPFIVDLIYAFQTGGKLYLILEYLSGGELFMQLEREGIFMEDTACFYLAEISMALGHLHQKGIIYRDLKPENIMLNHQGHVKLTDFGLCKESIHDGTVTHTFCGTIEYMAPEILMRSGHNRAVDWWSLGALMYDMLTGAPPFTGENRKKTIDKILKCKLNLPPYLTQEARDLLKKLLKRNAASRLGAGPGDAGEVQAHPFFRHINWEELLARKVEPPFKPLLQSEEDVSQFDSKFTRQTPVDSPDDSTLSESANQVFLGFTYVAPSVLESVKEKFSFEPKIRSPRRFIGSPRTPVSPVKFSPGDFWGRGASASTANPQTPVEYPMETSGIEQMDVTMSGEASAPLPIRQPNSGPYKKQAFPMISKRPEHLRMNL

[20] = biological target: Ribosomal protein S6 kinase beta-1 (Homo sapiens) (UniProt P23443); conditions: at 1 µM

Sequence of RAC-beta serine/threonine-protein kinase (Homo sapiens) (P31751 whole entry): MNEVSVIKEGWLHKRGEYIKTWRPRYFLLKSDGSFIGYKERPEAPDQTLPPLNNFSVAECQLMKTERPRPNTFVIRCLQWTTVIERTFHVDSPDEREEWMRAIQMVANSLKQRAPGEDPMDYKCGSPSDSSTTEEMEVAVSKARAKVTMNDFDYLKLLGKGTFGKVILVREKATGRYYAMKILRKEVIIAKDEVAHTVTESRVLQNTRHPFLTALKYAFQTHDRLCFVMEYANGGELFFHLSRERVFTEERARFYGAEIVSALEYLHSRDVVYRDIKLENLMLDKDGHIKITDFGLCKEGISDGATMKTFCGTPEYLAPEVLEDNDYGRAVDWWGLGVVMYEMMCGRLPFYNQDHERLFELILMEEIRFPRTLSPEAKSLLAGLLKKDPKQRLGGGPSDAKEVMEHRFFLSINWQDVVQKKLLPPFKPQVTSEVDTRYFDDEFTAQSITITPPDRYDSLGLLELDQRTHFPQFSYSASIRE
Sequence of RAC-alpha serine/threonine-protein kinase (Homo sapiens) (P31749 whole entry): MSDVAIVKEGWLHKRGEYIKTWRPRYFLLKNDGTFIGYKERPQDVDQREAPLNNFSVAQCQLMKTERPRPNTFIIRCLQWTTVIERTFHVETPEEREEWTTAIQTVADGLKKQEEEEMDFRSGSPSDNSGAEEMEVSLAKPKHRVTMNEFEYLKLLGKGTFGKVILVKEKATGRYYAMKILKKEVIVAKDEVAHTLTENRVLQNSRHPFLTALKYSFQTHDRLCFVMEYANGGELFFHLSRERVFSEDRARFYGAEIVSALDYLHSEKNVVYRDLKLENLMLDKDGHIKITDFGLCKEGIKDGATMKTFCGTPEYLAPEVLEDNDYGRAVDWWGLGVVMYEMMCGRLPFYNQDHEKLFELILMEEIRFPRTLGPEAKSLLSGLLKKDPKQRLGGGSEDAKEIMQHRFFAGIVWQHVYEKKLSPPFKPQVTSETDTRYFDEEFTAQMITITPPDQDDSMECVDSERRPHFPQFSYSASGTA

| Structure (SMILES) | inhibition [1] [%] | inhibition [2] [%] | inhibition [3] [%] | inhibition [4] [%] | inhibition [5] [%] | inhibition [6] [%] | inhibition [7] [%] | inhibition [8] [%] | inhibition [9] [%] | inhibition [10] [%] | inhibition [11] [%] | inhibition [12] [%] | inhibition [13] [%] | inhibition [14] [%] | inhibition [15] [%] | inhibition [16] [%] | inhibition [17] [%] | inhibition [18] [%] | inhibition [19] [%] | inhibition [20] [%] |
| --- | --- | --- | --- | --- | --- | --- | --- | --- | --- | --- | --- | --- | --- | --- | --- | --- | --- | --- | --- | --- |
| CN(C)CCCn1c(-c2nonc2N)nc2cnccc21 | 0.01 | 1.38 | 1.85 | 3.82 | 0.92 | 1.84 | 3.78 | 3.55 | 2.61 | 5.07 | 1.89 | 16.4 | 4.34 | 22.6 | 8.29 | 28.7 | 3.18 | 13.9 | 2.39 | 13.2 |
| CN1CCN(C(=O)c2ccc(NC(=O)Nc3ccc(N(C)c4ccnc(Nc5ccc(CS(C)(=O)=O)cc5)n4)cc3)cc2)CC1 | 0.3 | -0.86 | -0.33 | 1.06 | 0.49 | 1.64 | 2.2 | 1.86 | 4.4 | 0.44 | 5.17 | 7.71 | -0.06 | 3.61 | 1.16 | 3.3 | 2.61 | 13.8 | 1.43 | 5.8 |
| COc1cc2ncn(-c3cc(OCc4ccccc4S(C)(=O)=O)c(C#N)s3)c2cc1OC | 1.44 | 1.02 | 2.07 | 1.33 | 2.7 | 1.68 | 13.8 | 3.6 | 8.51 | 40.4 | 1.12 | 5.41 | 1.99 | 4.7 | 8.16 | 11 | 3.93 | 10 | 3.14 | 5.33 |
| O=C1Nc2ccc(-c3cccnc3)cc2C1=Cc1cc(Br)c(O)c(Br)c1 | 1.65 | 2.74 | 1.49 | 2.84 | 1.24 | 1.67 | 11.3 | 46.1 | 20 | 60.3 | 0.24 | -0.62 | 0.92 | 1.01 | 3.3 | 3.39 | 0.89 | 2.67 | 2.32 | 2.15 |
| COc1cccc(-n2nc(C)c3c(N/N=C(\C)c4ccncc4)ncnc32)c1 | -0.15 | -0.16 | -0.34 | 0.3 | -0.78 | 3.59 | 0.75 | 1.13 | 3.79 | 0.01 | 1.87 | -2.42 | 0.02 | -0.47 | 0.18 | -0.52 | 0.44 | 0.3 | 0.29 | -0.38 |
| CS(=O)(=O)CCNCc1nc(-c2ccc3ncnc(Nc4ccc(OCc5cccc(C(F)(F)F)c5)cc4)c3c2)cs1 | 0.2 | -0.66 | -0.39 | 0.39 | 0.84 | 1.91 | 0.43 | 0.06 | 3.85 | -1.01 | 4.26 | 2.95 | -0.6 | 0.82 | 0.64 | 1.57 | 1.54 | 2.66 | 1.22 | 1.83 |
| NS(=O)(=O)c1ccc(-c2cc3ccncc3cc2OCc2ccccc2)cc1 | 0.08 | 0.83 | 1.46 | 1.66 | 0.51 | 2.2 | 2.02 | 8.2 | 1.52 | 6.27 | -0.66 | -1.1 | -1.66 | -2.27 | 1.89 | 0.96 | 1.86 | 2.64 | 1.3 | 2.04 |
